Source: PubChem BioAssay (Broad Institute)
Shown are actives, neighbours in structure and some others; about 2.2% of the full set was active somewhere.
Shn3 inh set2 – reduction of Shn3 3'UTR firefly luciferase signal, primary screen, Schnurri-3 inhibitor project, cell-based, Clone20 osteoblasts, set 2 | Clone20 osteoblast Shn3 3'UTR firefly luciferase, 24 h | inhibition, % at 12.5 µM | 360,000 compounds, 0.52% hits;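 active = mean inhibition of at least 75% with every replicate also reaching 75%; inconclusive = mean inhibition at least 75% but some replicate below; inactive = mean inhibition below 75%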;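 note: 0% = median of neutral control wells and 100% = pilot-screen positive control compound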
LGR2 inh – inhibitors of bursicon-induced LGR2 CRE-luciferase signal, primary screen, cell-based, HEK293, CRE-luciferase reporter, bursicon stimulation; bursicon-stimulated, 4 h; inhibition, % at 9.99 µM; 380,000 compounds, 0.35% hits;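 active = drop in luminescence signal, shown as inhibition above about 50% in the replicate tests, limit read from the data, passing the limit was not always enough; inconclusive = probably only some replicates passing the limit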;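 note: agonist challenge used bursicon conditioned medium at about half maximal strength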
MITF TRPM1 inh – inhibitors of MITF-dependent TRPM1 promoter reporter, primary screen, cell-based, SK-MEL-5, single point, luciferase | 330,000 compounds, 0.83% hits | inhibition, % at 12.5 µM | SK-MEL-5 TRPM1 promoter luciferase, 24 h;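 active = mean inhibition across replicates of 60% or more, whatever share of single replicates reaches that level; inconclusive = some that reach 60%, reason not given; inactive = mean inhibition across replicates below 60%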
LMP1 NFkB inh – EBV LMP1-driven NF-kappaB luciferase reporter inhibitors, primary screen, cell-based, luminescence, single point; 350,000 compounds, 0.69% hits; LMP1-induced NF-kappaB luciferase reporter cells; inhibition, % at 12.5 µM; in the data active = inhibition above about 41%; inconclusive = no clear call, values can overlap the other calls;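 note: 0% = neutral control wells and 100% = reference inhibitor control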
PAX8 inh HTS – inhibitors of PAX8-driven TPO luciferase reporter, primary screen, RMG-I cells, single concentration | inhibition, % at 12.6 µM | SteadyGlo, 24 h | 360,000 compounds, 1.2% hits;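 active = mean replicate inhibition at least 60% with every replicate also reaching 60%; inconclusive = only one of the two criteria is met; inactive = mean below 60% and not all replicates reaching 60%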;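 note: luciferase light reporting Pax8 driven TPO promoter activity; plate controls were median of neutral control wells for no effect and mitoxantrone controls for full effect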
EWS-Fli inh – EWS/Fli-driven NR0B1 reporter inhibitors, primary screen, A673 cells, NR0B1 luciferase, luminescence, MLPCN library; viability-normalised; inhibition, % at 12.6 µM; 350,000 compounds, 0.67% hits; AID 651661, 2012;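 active = mean inhibition of at least 50% after viability correction, with every replicate also passing that limit; inconclusive = mean reaches 50% but only one of two replicates passes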;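 note: firefly luciferase signal divided by Alamar Blue viability fluorescence both relative to DMSO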
* hit, by the source's call; ? = inconclusive; . = not tested or not shown.

SMILES | Shn3 inh set2 | LGR2 inh | MITF TRPM1 inh | LMP1 NFkB inh | PAX8 inh HTS | EWS-Fli inh
O=C(CSc1ccc(-c2ccco2)nn1)NCc1ccccc1 | -16.8 | 0.8 | 8.2 | 2.1 | 63.3* | 4.6
CNC[C@H]1OCCCC[C@H](C)Oc2ccc(NC(=O)Nc3ccc4c(c3)OCO4)cc2C(=O)N([C@@H](C)CO)C[C@@H]1C | . | -4.1 | . | . | -6.9 | -6.4
O=Cc1cc(OCc2ccccc2)ccc1[B-](F)(F)F | -30.0 | -8.7 | 14.6 | 55.0* | -22.8 | 44.6
COC(=O)C1=C(C)N(Cc2ccc(C(F)(F)F)cc2)C(=NCc2ccc(C(F)(F)F)cc2)NC1c1cccc(F)c1 (configuration not stated) | . | 9.0 | . | . | 32.6 | 56.5*
O=C(C[C@@H]1CC[C@H]2[C@@H](COC[C@H](O)CN2Cc2cccc(Cl)c2)O1)NCC1CCCCC1 | . | 2.4 | . | . | 8.9 | 3.1
Cc1noc(C)c1S(=O)(=O)Nc1ccc2c(c1)C(=O)N([C@@H](C)CO)C[C@@H](C)[C@H](CN(C)Cc1ccc(Cl)c(Cl)c1)OCCCC[C@@H](C)O2 | . | -2.1 | . | . | 68.8* | 19.0
C[C@H]1CN([C@@H](C)CO)C(=O)Cc2cc(NC(=O)Nc3ccc(C(F)(F)F)cc3)ccc2O[C@H]1CN(C)S(=O)(=O)c1ccc(Cl)cc1 | . | -11.4 | . | . | . | 57.1*
COC(=O)C(CC#Cc1ccc2c(c1)[C@]1(C(=O)N2)[C@H](c2ccccc2OCCO)N2[C@H](c3ccccc3)[C@H](c3ccccc3)OC(=O)[C@H]2[C@@H]1C(=O)N1CCc2cc(OC)c(OC)cc2C1)C(=O)OC | . | . | . | . | -14.0 | 55.7*
COc1ccc2c3c(n(C)c2c1)[C@H](CO)N(C(=O)Nc1ccc(F)cc1)CC31CCN(C(=O)CC2CC2)CC1 | . | 10.5 | . | . | . | 4.2
C[C@H]1CCCCO[C@@H](CN(C)S(=O)(=O)c2ccc(F)cc2)[C@@H](C)CN([C@@H](C)CO)C(=O)c2cc(NC(=O)NC3CCCCC3)ccc2O1 | . | 3.6 | . | . | 66.5* | 7.8
O=C(C[C@H]1C[C@@H]2c3cc(NC(=O)C4CCOCC4)ccc3O[C@@H]2[C@@H](CO)O1)NCc1ccc(Oc2ccccc2)cc1 | . | 10.7 | . | . | 77.9* | 17.8
Cc1ccc2c(c1)[C@H]1[C@H](CO2)[C@H](c2ccccc2)[C@]2(C)C(=O)Nc3cc(F)ccc3C(=O)N12 | 37.8 | 1.8 | 23.4 | 17.2 | 11.0 | 61.1*
COc1cccc(-c2ccc3c(c2)[C@@H]2[C@@H](CCN2C(=O)CC2CC2)[C@H](CO)N3C)c1 | . | 3.8 | . | . | 66.8* | -4.1
COc1ccc(S(=O)(=O)N(C)C[C@H]2OCCCC[C@H](C)Oc3ccc(NS(=O)(=O)c4ccc(Cl)cc4)cc3C(=O)N([C@@H](C)CO)C[C@@H]2C)cc1 | . | 4.3 | . | . | 22.6 | -5.1
COc1cccc(-c2ccc3c(c2)[C@H]2[C@H](CCN2C(=O)c2ccccc2F)[C@H](CO)N3C)c1 | . | ? | . | . | 85.5* | 0.3
COC(=O)C1=C(C)N(Cc2cccc(C(F)(F)F)c2)C(=NCc2cc(OC)c(OC)c(OC)c2)NC1c1cccc(C(F)(F)F)c1 (configuration not stated) | . | -4.0 | . | . | 85.3* | 44.7
CC1CCN(Cc2c(C(=O)N/N=C/c3cc(Br)ccc3O)nnn2-c2nonc2N)CC1 | ? | 34.5 | 64.7* | 49.1* | ? | 29.4
COc1ccc(C(=O)C(CN2CCOCC2)c2ccccc2)cc1F (configuration not stated) | 32.6 | . | 54.1 | 74.2* | . | .
CC(=O)c1ccc(OC(=O)/C=C/c2ccccc2)cc1 | -1.3 | -6.1 | 3.4 | -4.5 | 19.6 | 12.5
Cc1ccc(S(=O)(=O)N(C)C[C@@H]2Oc3ccc(NC(=O)Cc4cn(C)c5ccccc45)cc3C(=O)N([C@@H](C)CO)C[C@H]2C)cc1 | . | -19.8 | . | . | 34.7 | 8.0
COc1ccc2c(c1)C(C)=CC(C)(C)N2S(=O)(=O)c1ccc(Br)cc1 | 22.8 | -21.9 | 55.3 | 19.1 | 88.4* | 49.6
C/C=C/c1ccc2c(c1)O[C@H](CN(C)C(=O)C1CCC1)[C@@H](C)CN([C@H](C)CO)S2(=O)=O | . | 15.8 | . | . | . | 5.2
COC(=O)N/N=C/c1cc(N=Nc2ccccc2)ccc1O | 7.6 | -4.1 | -0.1 | -4.5 | -63.3 | -1.2
CS(=O)(=O)c1ncc(Cl)c(C(=O)Nc2ccc(N3CCOCC3)cc2)n1 | 94.2* | . | 92.1* | 34.6 | . | .
C[C@H]1CCCCO[C@H](CN(C)C(=O)c2ccncc2)[C@@H](C)CN([C@@H](C)CO)C(=O)c2cc(NS(=O)(=O)c3ccc(F)cc3)ccc2O1 | . | 6.5 | . | . | 0.3 | -2.4
SMILES | Shn3 inh set2 | LGR2 inh | MITF TRPM1 inh | LMP1 NFkB inh | PAX8 inh HTS | EWS-Fli inh
C[C@H]1CN([C@@H](C)CO)S(=O)(=O)c2ccc(-c3ccncc3)cc2O[C@H]1CN(C)Cc1ccncc1 | . | -13.3 | . | . | . | 0.9
CO[C@H]1CN(C)C(=O)c2ccc(NS(=O)(=O)c3ccc(-c4ccccc4)cc3)cc2OC[C@H](C)NC[C@@H]1C | . | -6.0 | . | . | -20.4 | .
COc1ccc(S(=O)(=O)N(C)C[C@@H]2OCCCC[C@H](C)Oc3ccc(NS(=O)(=O)c4ccccc4)cc3C(=O)N([C@H](C)CO)C[C@H]2C)cc1 | . | 3.2 | . | . | 75.9* | -33.8
COc1ccc(S(=O)(=O)N[C@H]2CC[C@@H](CC(=O)N3CCN(c4ccccc4)CC3)O[C@H]2CO)cc1 | . | 22.3 | . | . | 18.5 | 1.2
CN(C)CCCNC(=O)[C@@H]1[C@@H](CO)[C@@H]2Cn3c(cccc3=O)[C@@H]2N1C(=O)Nc1ccccc1 | . | -9.2 | . | . | -8.9 | -3.7
Cc1ccccc1Cn1ccc(=NCc2ccccc2)cc1 | . | 5.3 | . | . | 84.6* | 13.0
Cc1ccc(S(=O)(=O)Nc2ccc3c(c2)C(=O)N([C@@H](C)CO)C[C@H](C)[C@H](CN(C)C)O3)cc1 | . | 5.6 | . | . | -16.7 | -4.2
C[C@H]1CN([C@@H](C)CO)C(=O)c2c(c3ccccc3n2C)-c2ccccc2CO[C@@H]1CN(C)Cc1cccc(C(F)(F)F)c1 | . | 16.3 | . | . | 81.7* | 3.0
COc1ccccc1NC(=O)N1CCCCN2[C@H](CO)[C@H](c3ccc(-c4ccc(C)cc4)cc3)[C@H]2C1 | . | 8.6 | . | . | 80.4* | 39.6
N#C[C@H]1[C@@H](c2ccc(C#Cc3ccccc3F)cc2)[C@H](CO)N1C(=O)C1CCCC1 | . | 5.5 | . | . | . | 32.3
CC(=O)N1C[C@@H]2[C@H](c3ccccc31)[C@@H](CO)N2C(=O)c1ccc(F)cc1 | . | 11.7 | . | . | -9.0 | 2.5
CN(C)c1cccc(F)c1C(=O)NC(=O)Nc1ccc(Cl)cc1 | 4.0 | 0.7 | 8.4 | 4.5 | . | 52.9*
CCc1ccc(OCCOCCN2CCN(C)CC2)cc1 | -10.7 | 3.3 | 4.5 | -10.1 | 9.5 | 7.6
CC(C)Cn1c(-c2cccc(S(=O)(=O)N3CCOCC3)c2)n[nH]c1=S | 7.5 | -11.5 | -6.1 | 71.2* | -0.4 | -0.5
CCOc1ccc(C(=O)Nc2ccc(Cc3ccncc3)cc2)cc1Br | -27.4 | -4.6 | -11.3 | 4.9 | 94.9* | -0.9
